Screening data (PubChem)
ClpP mod: qHTS Assay for Activators of ClpP. purified B. subtilis ClpP, FRET peptide cleavage, 20 min. Potency, µM (top dose mostly 57.5 µM). actives 1.9% (n = 340,000). AID 651965, 2013; active = well fitted falling curve with a large enough effect; inconclusive = small, poorly fitted or top-dose-only effect; inactive = no such curve, though single readings can be large or run the other way; also: the source files actives as falling curves though it sought activators and does not explain the sign; nearly all actives have a fitted effect of over 65% in size
Target sequence (P80244 whole entry, looked up): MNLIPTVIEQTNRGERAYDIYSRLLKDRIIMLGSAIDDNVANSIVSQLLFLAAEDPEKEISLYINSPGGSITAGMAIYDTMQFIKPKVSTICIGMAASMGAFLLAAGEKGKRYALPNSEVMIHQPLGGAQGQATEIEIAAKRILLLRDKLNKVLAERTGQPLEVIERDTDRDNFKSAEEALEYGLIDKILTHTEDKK
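ClpP 10 microg/mL final, pH 8 Tris/KCl buffer with BSA, glycerol, Tween-20; compound pinned in; FRET-FV substrate; RT 20 min; Ex320/Em430; ΔFRET vs ADEP 5.8 microM, DMSO, no enzyme.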
GLP1R ag: activates the human GLP-1 receptor; P43220; HEK293 GLP-1R CRE-luciferase, luminescence, 4-6 h; cells express a hypersensitive GLP-1R form; Potency, µM (titrated, usually from 45.6 µM), hits mostly activators; actives 0.007% (n = 380,000)
Target sequence (P43220 whole entry, looked up): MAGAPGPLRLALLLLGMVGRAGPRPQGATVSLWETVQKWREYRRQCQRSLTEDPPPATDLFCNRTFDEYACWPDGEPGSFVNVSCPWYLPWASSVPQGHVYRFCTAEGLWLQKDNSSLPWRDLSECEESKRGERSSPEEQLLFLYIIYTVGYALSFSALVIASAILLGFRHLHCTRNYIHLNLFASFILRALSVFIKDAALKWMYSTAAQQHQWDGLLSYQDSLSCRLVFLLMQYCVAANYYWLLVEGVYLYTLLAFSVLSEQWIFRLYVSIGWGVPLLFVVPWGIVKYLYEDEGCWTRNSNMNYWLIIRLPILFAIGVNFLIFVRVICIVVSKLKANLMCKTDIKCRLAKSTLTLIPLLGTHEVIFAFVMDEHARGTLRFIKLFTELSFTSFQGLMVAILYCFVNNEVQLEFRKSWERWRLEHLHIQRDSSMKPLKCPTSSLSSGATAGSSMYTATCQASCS
GLP1R inv ag: acts as inverse agonist at human GLP-1 receptor; Potency, µM (doses to about 38.3 µM), most hits filed as inhibitors; HEK293 GLP-1R CRE-luciferase, luminescence, 24 h; GLP-1R form is constitutively active; P43220; actives 1.6% (n = 410,000); also: nearly all actives have a fitted effect of over 55% in size
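GLP-1R inverse agonism mode: basal reporter luminescence in engineered HEK293 cells measured after one day of compound exposure at 37 deg C, with a 12 min room-temperature detection step.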
DRD3 agonist: D3 dopamine receptor (human) agonism; actives 0.58% (n = 410,000); max activation, %; P35462; D3R DiscoveRx beta-arrestin cells, luminescence, 90 min; in the data active = max activation above about 30%
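Agonist-mode cell screen: cells plated at 1500/well and incubated overnight at 37 °C, then exposed to library compounds for 90 min at 37 °C. Detection reagent was added for 30–60 min at room temperature, and luminescence was read.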
DRD3 antagonist: antagonists of human D3 dopamine receptor | P35462 | D3R cells, DiscoveRx beta-arrestin luminescence, antagonist mode; active compounds read low | max response, negative = inhibition, % | actives 2.5% (n = 360,000); in the data active = max response below about -50%; inconclusive = no clear call, values can overlap the other calls
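Cells expressing the human receptor were seeded at 1500 cells/well, incubated overnight at 37 degrees C in 5% CO2, then exposed to library compounds with dopamine controls for 90 minutes at 37 degrees C before luminescent detection.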
HEK293 tox: cytotoxicity counter-screen for GLP-1 receptor inverse agonists; HEK293 cAMP-luciferase reporter cells, luminescence, 24 h; Potency, µM (highest dose often 38.3 µM), actives largely listed as inhibitors; actives 0.13% (n = 410,000); AID 624418;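 also: loss of luciferase light is scored as toxicity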
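To flag toxic compounds, the library was rerun on cells for 24 hr at 37 deg C and 5% CO2. Viability-linked luminescence was captured 12 min after adding luciferase detection reagent.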
Numbers stand for hits; i = inactive; ? = inconclusive; nt = not tested or not shown. Only some compounds are listed: those with a hit (about 5.7% of all), similar ones and a draw of the others. Unless noted, calls follow the shape of the dose curve; as a rule, active = well fitted curve in the direction sought with a large enough effect; inconclusive = small, poorly fitted or top-dose-only effect, or another doubt; inactive = no such curve, though single readings can be large; an effect the other way counts as inactive or inconclusive.

SMILES | ClpP mod | GLP1R ag | GLP1R inv ag | DRD3 agonist | DRD3 antagonist | HEK293 tox
Cc1ccc(C2C3=C(CCCC3=O)Nc3nc(SCC(=O)NCc4ccco4)[nH]c(=O)c32)cc1 (stereo not given) | 20µM | i | i | i | i | i
Clc1ccc(CN2C3=NCCCN3c3ccccc32)cc1Cl | nt | i | 11µM | i | i | i
COc1cc(C(C)=O)ccc1OCC(O)CN1CCN(c2ccc(C)c(C)c2)CC1 (stereo not given) | i | i | i | i | -52 | i
COc1ccc(-c2nc(C#N)c(N3CCN(c4ccccc4)CC3)o2)cc1 | i | i | i | i | i | i
COC(=O)c1sccc1NC(=O)c1cc(-c2cc(C)ccc2C)nc2ccccc12 | ? | i | i | i | i | i
CN(C)c1cccc(C(=O)Nc2cccc(F)c2)c1 | i | i | ? | i | i | i
Cn1c(CCNC(=O)c2ccc(F)cc2)nc2ccccc21 | i | i | i | i | -66 | i
COc1ccc(NC(=O)CSc2nc(-c3ccc(OC)cc3)cc(=O)[nH]2)cc1 | i | nt | i | i | nt | i
CCN(CC)CCCNc1cc2n(c(=O)n1)CCc1cc(OC)c(OC)cc1-2 | 25µM | i | i | i | i | i
COc1ccc(CNCCCSc2ncccn2)cc1OC | i | i | i | i | -65 | i
C[C@@H]1[C@H](O)[C@@H](C)/C=C/C=C\C=C\C=C\C=C\C=C\C=C\[C@H](O[C@@H]2O[C@H](C)[C@@H](O)[C@H](N)[C@@H]2O)C[C@@H]2O[C@](O)(C[C@@H](O)C[C@@H](O)[C@H](O)CC[C@@H](O)C[C@@H](O)CC(=O)O[C@H]1C)C[C@H](O)[C@H]2C(=O)O (stereo in doubt) | nt | nt | nt | i | nt | nt
O=C1COc2ccc(-c3cc(-c4ccc(Cl)cc4)c4c(n3)-c3ccccc3OC4)cc2N1 | i | i | i | i | nt | i
COc1cccc2oc(-c3ccco3)cc(=O)c12 | i | i | ? | i | -54 | i
CNC(=S)N/N=C(\C)c1ccccc1 | i | i | 10µM | i | i | ?
COC(=O)c1c(C)cc(O)c(C=O)c1O | i | i | i | i | -53 | i
Cc1ccc2c(c1)CCC2=O | i | nt | nt | nt | nt | nt
CN(C)S(=O)(=O)c1cccc(CNCC2COc3ccccc3O2)c1 (stereo not given) | i | i | i | 31 | ? | i
O=C(NC1CCCCC1)C(c1ccnc2ccccc12)n1c(=O)c(-c2cc3ccccc3[nH]2)nc2ccccc21 (stereo not given) | i | nt | ? | i | i | i
O=C(/C=C/[C@H]1O[C@@H](n2cnc3c(NC(=O)c4ccccc4)ncnc32)[C@H](O)[C@@H]1O)NCC1CCCCC1 | i | i | i | i | i | i
CCCCc1cc(=O)oc2cc(C)cc(OC(C)C(=O)O)c12 (stereo not given) | 15.8µM | i | i | i | i | i
CCOc1ccc(S(=O)(=O)N2CCC(N3CCN(Cc4ccc(F)cc4)C(=O)C3=O)CC2)cc1 | i | nt | ? | i | nt | i
CC(C)Cn1cc(C(=O)N2CCN(c3ccccn3)CC2)c2c3ccccc3n(C)c2c1=O | 16µM | i | i | i | i | i
Cc1ccc(NC(=O)c2cc3ccccc3o2)cc1Cl | i | i | 13µM | i | i | i
CCOCCCNC(=O)/C(C#N)=C/c1ccc(Cl)c([N+](=O)[O-])c1 | nt | i | 11.2µM | i | i | ?
Cc1ccc(C(=O)NNC(=O)CSc2nnc(-c3ccncc3)n2C)cc1 | i | i | i | i | -75 | i
SMILES | ClpP mod | GLP1R ag | GLP1R inv ag | DRD3 agonist | DRD3 antagonist | HEK293 tox
CC(C)c1ccc(-n2cnn(-c3ncccc3[N+](=O)[O-])c2=O)cc1 | i | i | ? | i | -83.2 | i
CCOC(=O)c1[nH]c2c(c1Cc1ccccc1)C(=O)CC(c1ccc(OC)cc1)C2 (stereo not given) | i | nt | i | i | nt | i
CC1(C)CC2CC(C)(CN2S(=O)(=O)c2ccc(C(=O)Nc3ccc(S(=O)(=O)N4CCOCC4)cc3)cc2)C1 (stereo not given) | nt | i | 11µM | i | i | i
COc1ccccc1Nc1c2c(nc3ccc(NC(=O)c4cccc(OC)c4OC)cc13)CCCC2 | i | nt | ? | 54 | nt | ?
CCc1ccccc1NC(=O)NC(CC)Cn1nnc2ccccc2c1=O (stereo not given) | i | nt | i | i | nt | i
CC(C)OCCCn1c(=N)c(C(N)=S)cc2c(=O)n3ccccc3nc21 | 14.1µM | i | i | i | i | i
CCn1c(SCC(=O)Nc2oc(-c3ccccc3)c(-c3ccccc3)c2C#N)nnc1-c1ccco1 | i | i | ? | i | i | i
CCN(CC)c1ccc(C(=O)Nc2cccc(F)c2)cc1 | i | i | 5.6µM | i | i | i
Cc1cn2c(=O)cc(COC(=O)c3ccc(NC(=O)c4ccc(C(C)(C)C)cc4)cc3)nc2s1 | ? | nt | i | i | nt | i
OC[C@@H]1CN(Cc2ccc(-c3ccccc3)cc2)C[C@H](n2cnc3c(N4CCOCC4)ncnc32)O1 | i | i | i | i | i | i
O=C(Cn1nc(-c2ccccc2)ccc1=O)NCCN1CCN(Cc2ccccc2)CC1 | i | i | i | i | i | i
CCNC(=S)N(CCc1cccc(C)c1)Cc1cc2cc(OC)c(OC)cc2[nH]c1=O | 18µM | i | i | i | i | i
CCO[C@H]1OC(C(=O)Nc2ccccc2)=C[C@@H](c2ccc(C(F)(F)F)cc2)[C@@H]1CCCO | i | i | ? | i | i | i
COc1ccc(C(CC(=O)O)c2ccc3c(c2)OCO3)cc1 (stereo not given) | i | i | i | i | ? | i
CCCCN(CC)CCNC(=O)c1cc2c(=O)[nH]c3ccccc3c2s1 | nt | i | ? | i | -54 | ?
O=C(Cn1ccn(-c2ccc(F)c(F)c2)c(=O)c1=O)Nc1ccccc1F | i | nt | i | i | nt | i
CC(=O)NC(CCS(C)(=O)=O)C(=O)Nc1cc(Cl)ccc1Cl (stereo not given) | i | i | i | i | i | i
